Laboratory results as given in PubChem BioAssay (Tox21).
Where “and” joins values, the source holds several entries; their conditions need not be identical. Identical values can stand only once. Results filed as inconclusive are left out. Where a call stands in place of a potency, no number is given. Calls of active or inactive are those of the source. Unless noted, calls follow the shape of the dose curve; as a rule, active = well fitted curve in the direction sought with a large enough effect in the repeat runs; inconclusive = weak or mixed curves; inactive = no such curve, though single readings can be large; an effect the other way counts as inactive or inconclusive.

Assays:
[1] = A CellTox Green Cytotoxicity Assay to monitor cytotoxicity in HepG2 cells - 8 hour (AID 1224890); settings: CellTox Green fluorescence; series mostly up to 76.8 µM; also: nearly all actives have a fitted effect of over 45% in size; also: potency is read from the fitted curve at half-maximal effect
Summary of the method: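 HepG2 cells were seeded together with the CellTox Green dye at 600 cells/well, left 5 h at 37 C/5% CO2, then given compounds in DMSO. Fluorescence from dye bound to dead-cell DNA was read repeatedly over 40 h of treatment at 37 C.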

[2] = qHTS assay to identify small molecule antagonists of the estrogen receptor alpha (ER-alpha) signaling pathway using the BG1 cell line in the presence of 0.1 nM 17-beta-estradiol - cell viability counter screen (AID 1259241); settings: VM7Luc4E2 (BG1) viability, CellTiter-Fluor protease, 22 h, 0.1 nM estradiol agonist added; series mostly up to 92.4 µM; also: nearly all actives have a fitted effect of over 40% in size; also: potency is read from the fitted curve at half-maximal effect
Summary of the method: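 Estradiol-stimulated (0.1 nM) VM7Luc4E2 cells exposed to compounds 22 hr; viability measured by fluorescence of cleaved CellTiter-Fluor substrate after 30 min.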

[3] = qHTS assay to identify small molecule antagonists of the androgen receptor (AR) signaling pathway using the MDA cell line in the presence of 0.5 nM R1881 - cell viability counter screen (AID 1259242); settings: MDA-kb2 viability, CellTiter-Fluor protease fluorescence, 16 h; series mostly up to 92.4 µM; also: nearly all actives have a fitted effect of over 45% in size; also: potency is read from the fitted curve at half-maximal effect
Summary of the method: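 MDA-kb2 cells (human breast carcinoma, stably carrying MMTV-luciferase reporter) were exposed to compounds with 0.5 nM R1881 (final) for 16 hr at 37C, 0% CO2; viability then read as live-cell protease fluorescence (CellTiter-Fluor, 30 min) in the same wells.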

[4] = qHTS assay to identify small molecule phospholipidosis (PLD) inducers (AID 1259344; active = well fitted curve in the direction sought with a large enough effect; an effect the other way counts as inactive or inconclusive); settings: HepG2 phospholipidosis, LipidTOX Red imaging, 24 h; series mostly up to 38.3 µM
Summary of the method: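 HepG2 cells, 900/well, treated with compound plus LipidTOX Red for 24 h at 37 C; amiodarone positive and DMSO negative controls. Fixed with paraformaldehyde/Hoechst, then high-content imaging scored LipidTOX pit count and integrated intensity per well and per cell.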

[5] = qHTS assay to identify small molecule HDAC inhibitors (AID 1259364); settings: HCT-116 HDAC-Glo I/II luminescence, 2 h; series mostly up to 92.4 µM; also: nearly all actives have a fitted effect of over 45% in size; also: potency is read from the fitted curve at half-maximal effect
Summary of the method: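 Wild-type HCT-116 cells were plated overnight, exposed to compounds for 2 h at 37 °C, then given HDAC-Glo class I/II luminogenic reagent for 30 min at room temperature before luminescence was read.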

[6] = qHTS assay to identify small molecule HDAC inhibitors - cell viability counter screen (AID 1259365); settings: HCT-116 viability, CellTiter-Glo ATP luminescence, 2 h; series mostly up to 92.4 µM; also: nearly all actives have a fitted effect of over 50% in size; also: potency is read from the fitted curve at half-maximal effect
Summary of the method: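 After overnight seeding at 1,500 cells per well, wild-type HCT-116 cultures took up compounds in DMSO for 2hr at 37 C. Viable cell content came from luminescence with CellTiter-Glo.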

[7] = qHTS assay to identify small molecule antagonists of the sonic hedgehog signaling (Shh) pathway - cell viability counter screen (AID 1259367); settings: NIH/3T3 Gli1-Luc viability, CellTiter-Fluor, 24 h; series mostly up to 92.4 µM; also: nearly all actives have a fitted effect of over 55% in size; also: potency is read from the fitted curve at half-maximal effect
Summary of the method: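 NIH/3T3-derived Gli1-Luc reporter cells, 2,000/well, plated 4 hr before compound addition, then stimulated with conditioned medium for 24 hr at 37C. Viability measured in the same wells by CellTiter-Fluor fluorescence, reagent added at 23 hr for 1 hr.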

[8] = qHTS assay to identify small molecule agonists of the sonic hedgehog signaling (Shh) pathway - cell viability counter screen (AID 1259366); settings: NIH/3T3 Gli1-Luc viability, CellTiter-Fluor, 24 h; series mostly up to 92.4 µM; also: nearly all actives have a fitted effect of over 50% in size; also: potency is read from the fitted curve at half-maximal effect
Summary of the method: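 Same-well cytotoxicity read. Gli1-Luc reporter 3T3 cells; compounds 24hr, 37C/5% CO2; CellTiter-Fluor fluorescence.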

| SMILES | Potency [1] | Potency [2] | Potency [3] | Potency [4] | Potency [5] | Potency [6] | Potency [7] | Potency [8] |
| --- | --- | --- | --- | --- | --- | --- | --- | --- |
| CCOC(=O)c1ccc(C#Cc2ccc3c(c2)C(C)(C)CCS3)nc1 | inactive | inactive | inactive | inactive | inactive | inactive | inactive | – |
| CC(=O)OCC[N+](C)(C)C | inactive | inactive | inactive | inactive | inactive | inactive | inactive | inactive |
| CCCCCCCCC(CCCCCC)C(=O)O (stereo not drawn) | inactive | inactive | inactive | – | inactive | inactive | inactive | inactive |
| CC(=O)NC1(c2cccc(F)c2)CCN(CC[C@@]2(c3ccc(Cl)c(Cl)c3)CN(c3ccccc3)C(=O)CO2)CC1 | inactive | inactive | inactive | – | inactive | inactive | – | 24.4 µM (active) |
| CC(C)C(O)(c1ccc(OC(F)(F)F)cc1)c1cncnc1 (stereo not drawn) | inactive | inactive | inactive | – | inactive | inactive | inactive | inactive |
| CCCCCC[C@@H](O)C/C=C\CCCCCCCC(=O)O | inactive | inactive | inactive | inactive | inactive | inactive | inactive | inactive |
| CCCCCCCCOc1ccc(C(=O)O)cc1 | inactive | inactive | inactive | – | – | inactive | inactive | inactive |
| COc1ccc(OC(=O)N(CC(=O)O)Cc2ccc(OCCc3nc(-c4ccccc4)oc3C)cc2)cc1 | inactive | inactive | inactive | – | inactive | inactive | inactive | inactive |
| O=C1c2ccccc2C(=O)C1(O)O | inactive | inactive | inactive | – | inactive | – | 54.8 µM (active) | – |
| O=C(Nc1cccc2c(=O)cc(-c3nn[nH]n3)oc12)c1ccc(OCCCCc2ccccc2)cc1 | 21.3 µM (active) | inactive | inactive | inactive | inactive | inactive | inactive | – |
| CC[C@]1(O)C[C@H]2CN(CCc3c([nH]c4ccccc34)[C@@](C(=O)OC)(c3cc4c(cc3OC)N(C=O)[C@H]3[C@@](O)(C(=O)OC)[C@H](OC(C)=O)[C@]5(CC)C=CCN6CC[C@]43[C@@H]65)C2)C1 | inactive | inactive | inactive | – | inactive | inactive | – | – |
| CC1=C(Br)C(=O)C(Br)=C/C1=C(/c1ccccc1S(=O)(=O)O)c1cc(Br)c(O)c(Br)c1C | inactive | 18.6 µM (active) | 18.6 µM (active) | – | 7.39 µM (active) | 18.6 µM (active) | 20.8 µM (active) | 18.6 µM (active) |
| Cc1ccc2c(Br)cc(Br)c(O)c2n1 | inactive | inactive | inactive | inactive | inactive | inactive | inactive | – |
| Cc1cccc(O)c1N | inactive | 61.8 µM (active) | inactive | – | inactive | inactive | 61.8 µM (active) | – |
| O=C(O)c1cccc(-c2noc(-c3ccccc3F)n2)c1 | inactive | inactive | inactive | inactive | 0.422 µM (active) | – | inactive | – |
| NNC(=O)CP(=O)(c1ccccc1)c1ccccc1 | inactive | inactive | inactive | inactive | inactive | inactive | inactive | inactive |

| SMILES | Potency [1] | Potency [2] | Potency [3] | Potency [4] | Potency [5] | Potency [6] | Potency [7] | Potency [8] |
| --- | --- | --- | --- | --- | --- | --- | --- | --- |
| CC(C)C=O | inactive | inactive | inactive | – | inactive | inactive | inactive | – |
| O=C(O)c1ccc(OCCCOc2ccc(C(=O)O)cc2)cc1 | inactive | inactive | inactive | inactive | inactive | inactive | inactive | inactive |
| CC1(C)[C@@H](OC(=O)CCC(=O)O)CC[C@]2(C)[C@H]3C(=O)C=C4[C@@H]5C[C@@](C)(C(=O)O)CC[C@]5(C)CC[C@@]4(C)[C@]3(C)CC[C@@H]12 | inactive | inactive | inactive | inactive | inactive | inactive | inactive | inactive |
| CCCCCCCC/C=C\CCCCCCCCO | inactive | inactive | inactive | – | inactive | inactive | inactive | – |
| O=c1c(O)c(-c2ccc(O)cc2)oc2cc(O)cc(O)c12 | inactive | inactive | inactive | – | 21.6 µM (active) and 16.4 µM (active) | inactive | 48.4 µM (active) | inactive |
| Clc1cc(Cl)nc(Cl)n1 | inactive | inactive | inactive | – | inactive | inactive | inactive | inactive |
| O=C1NCCN1CCO | inactive | inactive | inactive | – | inactive | inactive | inactive | – |
| CC(=O)c1ccc([N+](=O)[O-])cc1 | inactive | inactive | inactive | – | inactive | inactive | inactive | inactive |
| c1csc(SSc2cccs2)c1 | inactive | inactive | inactive | – | inactive | inactive | 43.3 µM (active) | 43.3 µM (active) |
| CC(=O)Nc1cc(S(=O)(=O)O)cc2cc(S(=O)(=O)O)c(N=Nc3ccccc3)c(O)c12 | inactive | 19.3 µM (active) | 27.3 µM (active) | – | inactive | – | 24.3 µM (active) | 27.3 µM (active) |
| c1ccc2c(c1)CCc1ccccc1N2 | inactive | inactive | inactive | – | – | inactive | inactive | inactive |
| CCC(OCCCOC)OC(C)=O (stereo not drawn) | inactive | inactive | inactive | – | inactive | inactive | inactive | inactive |
| CC1CC(C)C(=O)C1=O (stereo not drawn) | inactive | inactive | inactive | – | inactive | inactive | inactive | inactive |
| C=CC(=O)OCC1CC2CC1C1CCC(COC(=O)C=C)C21 (stereo not drawn) | inactive | inactive | inactive | – | inactive | inactive | – | – |
| Cc1ccc(OC(=O)c2ccccc2O)cc1 | inactive | inactive | inactive | – | 15.4 µM (active) | inactive | inactive | – |
| O=C1c2ccccc2C(=O)N1CCc1noc(-c2ccc(CN3CCCCCC3)s2)n1 | 31.8 µM (active) | inactive | inactive | – | inactive | inactive | inactive | inactive |
